Assay results reported in PubChem BioAssay (Tox21).
“And” between values parts separate entries of the source, which are not always exact repeats. Equal values may be shown once. Records with an inconclusive call do not appear. Entries that show only a call come without a potency. A structure can be active in one record and inactive in another. The source made the active and inactive calls. Unless noted, calls come from the whole dose curve; as a rule, active = well fitted curve in the direction sought with a large enough effect in the repeat runs; inconclusive = weak or mixed curves; inactive = no such curve, though single readings can be large; an effect the other way counts as inactive or inconclusive.

How the values were obtained:
[1] = qHTS assay to identify small molecule agonists of the RXR signaling pathway - cell viability counter screen (AID 1159529); note: nearly all actives have a fitted effect of over 50% in size; note: potency is the fitted concentration of half-maximal effect;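 for activity change, negative = cytotoxicity: HEK 293T cells carrying an RXR-alpha UAS beta-lactamase reporter; series mostly up to about 77 µM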
In short: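 Tox21 10K compounds were tested for cytotoxicity against GeneBLAzer RXR-alpha HEK 293T cells grown in 2% charcoal-stripped FBS. Exposure lasted 16 hr at 37 C, 5% CO2; viability read by CellTiter-Glo luminescence.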

[2] = qHTS assay to identify small molecule antagonists of the retinoid acid receptor (RAR) signaling pathway - cell viability counter screen (AID 1159551); note: nearly all actives have a fitted effect of over 35% in size; note: potency is the fitted concentration of half-maximal effect
In short: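 Luminescent ATP quantitation (CellTiter-Glo) gave cell viability in C3RL4 cells exposed to test chemicals for 6 h at 37 C alongside 1 uM final retinol.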

[3] = qHTS assay to identify small molecule antagonists of the retinoic acid receptor (RAR) signaling pathway (AID 1159552; note: nearly all actives have a fitted effect of over 50% in size; note: potency is the fitted concentration of half-maximal effect)
In short: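 Overnight-plated C3RL4 reporter cells get compound, then retinol to 1 uM final; plates sit 6 hr at 37 C, 5% CO2. A luciferase reagent is added and light output recorded after 30 min at room temperature.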

[4] = qHTS assay to identify small molecule antagonists of the estrogen related receptor (ERR) signaling pathway from Tox21 library - cell viability counter screen (AID 1224834); note: nearly all actives have a fitted effect of over 30% in size; note: potency is the fitted concentration of half-maximal effect
In short: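 Fluorescence from CellTiter-Fluor gives the viability read-out, taken 30 min after reagent addition. Before that, ERR cells seeded 6 h earlier were incubated with compounds for 17.5 h at 37 C.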

[5] = biological target: Luciferin 4-monooxygenase (Photinus pyralis) (UniProt P08659); experiment: qHTS assay to identify small molecule inhibitors of firefly luciferase (AID 1224835); note: nearly all actives have a fitted effect of over 25% in size; note: potency is the fitted concentration of half-maximal effect; for activity change, negative = inhibition: series mostly up to about 120 µM
Sequence of Luciferin 4-monooxygenase (Photinus pyralis) (P08659 whole entry, looked up): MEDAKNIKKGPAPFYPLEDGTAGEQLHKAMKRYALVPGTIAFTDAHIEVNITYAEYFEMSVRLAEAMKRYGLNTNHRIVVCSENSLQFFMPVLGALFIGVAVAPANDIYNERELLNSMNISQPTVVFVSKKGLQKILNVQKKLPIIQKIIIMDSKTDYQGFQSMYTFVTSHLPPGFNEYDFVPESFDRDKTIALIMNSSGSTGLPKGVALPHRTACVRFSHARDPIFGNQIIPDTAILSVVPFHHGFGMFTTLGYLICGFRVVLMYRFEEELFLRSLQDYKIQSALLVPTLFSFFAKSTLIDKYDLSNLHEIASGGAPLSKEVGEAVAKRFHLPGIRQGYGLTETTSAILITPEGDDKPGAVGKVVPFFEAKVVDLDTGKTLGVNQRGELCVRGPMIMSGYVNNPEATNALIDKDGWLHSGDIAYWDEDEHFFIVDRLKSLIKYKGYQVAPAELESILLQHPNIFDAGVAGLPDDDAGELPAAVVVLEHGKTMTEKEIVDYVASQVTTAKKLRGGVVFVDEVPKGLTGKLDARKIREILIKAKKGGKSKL
In short: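 Biochemical qHTS: compounds run as interplate titrations against purified firefly enzyme, with D-luciferin and ATP each at its KM concentration. Light output recorded by CCD imaging.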

[6] = qHTS assay to identify small molecule agonists of the constitutive androstane receptor (CAR) signaling pathway - cell viability counter screen (AID 1224836); note: nearly all actives have a fitted effect of over 45% in size; note: potency is the fitted concentration of half-maximal effect; for viability change, negative = cytotoxic: series mostly up to about 92 µM
In short: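 Fluorescence from CellTiter-Fluor indicates live cells after 23 h exposure. The human hepatoma line expresses hCAR and a CYP2B6-2.2kb reporter. Incubation medium contains 0.75 uM PK11195 (final).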

[7] = qHTS assay to identify small molecule antagonists of the constitutive androstane receptor (CAR) signaling pathway - cell viability counter screen (AID 1224837); note: nearly all actives have a fitted effect of over 45% in size; note: potency is the fitted concentration of half-maximal effect; for activity change, negative = cytotoxicity: series mostly up to about 92 µM
In short: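 HepG2-CYP2B6-hCAR cells, 2500/well, 4 hr pre-incubation; compound titration, 15 conc.; CITCO 50 nM final; 23 hr, 37 C/5% CO2; CellTiter-Fluor, fluorescence intensity.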

[8] = biological target: Nuclear receptor subfamily 1 group I member 3 (Homo sapiens) (UniProt Q14994); experiment: qHTS assay to identify small molecule antagonists of the constitutive androstane receptor (CAR) signaling pathway (AID 1224838);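 note: HepG2 cells stably expressing hCAR with CYP2B6 luciferase reporter stimulated by CITCO; nearly all actives have a fitted effect of over 40% in size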; note: potency is the fitted concentration of half-maximal effect
Sequence of Nuclear receptor subfamily 1 group I member 3 (Homo sapiens) (Q14994 whole entry, looked up): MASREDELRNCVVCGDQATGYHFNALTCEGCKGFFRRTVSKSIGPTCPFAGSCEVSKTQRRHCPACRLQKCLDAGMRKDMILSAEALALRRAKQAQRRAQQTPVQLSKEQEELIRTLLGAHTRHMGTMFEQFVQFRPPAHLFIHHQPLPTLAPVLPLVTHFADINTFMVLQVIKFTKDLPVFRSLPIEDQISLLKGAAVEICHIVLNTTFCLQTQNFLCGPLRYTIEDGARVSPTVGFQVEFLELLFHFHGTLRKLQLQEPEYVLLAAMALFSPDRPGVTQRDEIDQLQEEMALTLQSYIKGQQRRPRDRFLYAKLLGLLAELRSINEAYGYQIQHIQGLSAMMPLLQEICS
In short: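 HepG2-CYP2B6-hCAR cells; 4 h pre-incubation; cpd (15 conc) + CITCO 50 nM final; 24 h, 37 C/5% CO2; ONE-Glo, luminescence.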

[9] = biological target: Nuclear receptor subfamily 1 group I member 3 (Homo sapiens) (UniProt Q14994); experiment: qHTS assay to identify small molecule agonists of the constitutive androstane receptor (CAR) signaling pathway (AID 1224839); note: nearly all actives have a fitted effect of over 15% in size; note: potency is the fitted concentration of half-maximal effect;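 for activation: HepG2 cells stably carrying human CAR and a CYP2B6 luciferase reporter; series mostly up to about 92 µM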
In short: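 Stable hCAR/CYP2B6-2.2kb HepG2 line in DMEM with 10% FBS; compounds (15 concentrations) and 0.75 uM PK11195 final, 24 h at 37 C/5% CO2, then ONE-Glo luminescence after 30 min.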

[10] = biological target: Thyrotropin receptor (Homo sapiens) (UniProt P16473); experiment: qHTS assay to identify small molecule agonists of the thyroid stimulating hormone receptor (TSHR) signaling pathway (AID 1224843; calls by dose curve; note: nearly all actives have a fitted effect of over 45% in size; note: potency is the fitted concentration of half-maximal effect)
Sequence of Thyrotropin receptor (Homo sapiens) (P16473 whole entry, looked up): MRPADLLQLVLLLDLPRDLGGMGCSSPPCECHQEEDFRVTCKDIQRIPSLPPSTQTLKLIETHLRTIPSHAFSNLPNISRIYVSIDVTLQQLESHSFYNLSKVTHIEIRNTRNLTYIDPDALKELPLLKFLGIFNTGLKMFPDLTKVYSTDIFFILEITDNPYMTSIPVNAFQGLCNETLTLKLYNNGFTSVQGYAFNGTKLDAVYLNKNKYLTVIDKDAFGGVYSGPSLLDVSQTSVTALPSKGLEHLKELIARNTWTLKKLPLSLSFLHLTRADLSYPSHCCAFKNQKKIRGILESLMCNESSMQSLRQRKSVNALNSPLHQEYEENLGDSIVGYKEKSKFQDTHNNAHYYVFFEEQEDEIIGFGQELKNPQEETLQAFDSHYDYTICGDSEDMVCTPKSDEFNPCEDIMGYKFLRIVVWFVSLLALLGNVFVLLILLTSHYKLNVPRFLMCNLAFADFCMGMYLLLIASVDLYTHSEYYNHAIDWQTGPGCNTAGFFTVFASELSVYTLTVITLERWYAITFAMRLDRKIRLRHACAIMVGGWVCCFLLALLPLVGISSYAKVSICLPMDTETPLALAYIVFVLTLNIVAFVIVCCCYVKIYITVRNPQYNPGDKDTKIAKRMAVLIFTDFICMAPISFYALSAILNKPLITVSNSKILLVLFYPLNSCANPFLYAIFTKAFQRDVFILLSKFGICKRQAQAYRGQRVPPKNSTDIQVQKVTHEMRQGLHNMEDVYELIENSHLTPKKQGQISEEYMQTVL
In short: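 Steps: seed 800 TSHR-HEK293 cells per well; add test compound and hold 30 min at ambient temperature; dispense cAMP-d2 then anti-cAMP cryptate; incubate 1 h at ambient; measure fluorescence intensity.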

[11] = qHTS assay to identify small molecule agonists of the retinoic acid receptor (RAR) signaling pathway (AID 1159553)
In short: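 Luminescence from a RARE-driven luciferase reporter in C3RL4 cells served as the read-out, measured after 30 min with detection reagent at room temperature. Compounds in DMSO were applied for 6 hr at 37 C following overnight seeding.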

[12] = qHTS assay to identify small molecule antagonists of the estrogen related receptor signaling pathway with the pleiotropic PPARgamma coactivator (PGC) from Tox21 10K library - cell viability counter screen (AID 1224840; active = well fitted cell-killing curve with a large enough effect in the repeat runs, not every such curve was filed as active; note: nearly all actives have a fitted effect of over 40% in size; note: potency is the fitted concentration of half-maximal effect)
In short: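 PGC/ERR cells, 2,000/well; 6 h pre-incubation 37 C/5% CO2; cpd in DMSO via pin tool; 17.5 h 37 C; CellTiter-Fluor, 30 min; fluorescence.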

[13] = qHTS assay to identify small molecule antagonists of the estrogen related receptor signaling pathway with the pleiotropic PPARgamma coactivator (PGC) from Tox21 10K library (AID 1224841; call rule not given here; note: actives are mostly falling curves and most rising ones were filed inactive; nearly all actives have a fitted effect of over 50% in size; note: potency is the fitted concentration of half-maximal effect; for activity, negative = inhibition: series mostly up to about 92 µM)
In short: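 PGC/ERR cell line, 2,000 cells/well; 6 h pre-incubation 37 C/5% CO2; compounds (DMSO) pinned in; 18 h, 37 C; One-Glo, 30 min RT; luminescence.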

[14] = qHTS assay to identify small molecule agonists of the estrogen related receptor signaling pathway with the pleiotropic PPARgamma coactivator (PGC) from Tox21 10K library (AID 1224842); note: nearly all actives have a fitted effect of over 15% in size
In short: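 PGC/ERR reporter cell line, 2,000 cells per well, incubated 6 h at 37 C before 23 nL compound in DMSO was added. After 18 h at 37 C, One-Glo luminescence read following 30 min at room temperature.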

## O=C(Cc1ccccc1)c1ccccc1
[1]
  Potency: inactive
[2]
  Potency: inactive
[3]
  Potency: inactive
[4]
  Potency: inactive
[5]
  Potency: 71 µM (active)
[6]
  Potency: inactive
[7]
  Potency: inactive
[8]
  Potency: inactive
[9]
  Potency: 54.5 µM (active)
[10]
  Potency: inactive

## CCCCCBr
[1]
  Potency: inactive
[2]
  Potency: inactive
[3]
  Potency: inactive
[11]
  Potency: inactive
[4]
  Potency: inactive
[5]
  Potency: inactive
[6]
  Potency: inactive
[7]
  Potency: inactive
[8]
  Potency: inactive
[12]
  Potency: inactive
[10]
  Potency: inactive

## O=C1c2ccccc2C(=O)N1SC(Cl)(Cl)Cl
[1]
  Potency: inactive
[2]
  Potency: 53.7 µM (active) and 30.6 µM (active)
[3]
  Potency: 17 µM (active) and 15.4 µM (active)
[4]
  Potency: 24 µM (active) and 27.3 µM (active)
[5]
  Potency: 15.7 µM (active) and 20 µM (active)
[6]
  Potency: 26.9 µM (active) and 43.3 µM (active)
[7]
  Potency: 24 µM (active) and 19.3 µM (active)
[8]
  Potency: 19.1 µM (active) and 15.4 µM (active)
[12]
  Potency: 26.9 µM (active) and 24.3 µM (active)
[13]
  Potency: 53.7 µM (active) and 61.1 µM (active)
[14]
  Potency: inactive
[10]
  Potency: 19.1 µM (active) and 12.2 µM (active)

## CCN(C(C)=O)c1cccc(-c2ccnc3c(C#N)cnn23)c1
[1]
  Potency: inactive
[2]
  Potency: inactive
[3]
  Potency: inactive
[11]
  Potency: inactive
[4]
  Potency: inactive
[5]
  Potency: inactive
[6]
  Potency: inactive
[7]
  Potency: inactive
[12]
  Potency: inactive
[10]
  Potency: inactive

## CC(C)(C)NCC(O)c1cc(Cl)c(N)c(C(F)(F)F)c1 (centres undefined)
[1]
  Potency: inactive
[2]
  Potency: inactive
[3]
  Potency: inactive
[11]
  Potency: inactive
[5]
  Potency: inactive
[9]
  Potency: inactive
[12]
  Potency: inactive
[13]
  Potency: inactive
[14]
  Potency: inactive
[10]
  Potency: 2.1 nM (active)

## O=C(NCNC(=O)NC1C(=O)NC(=O)N1CO)NC1C(=O)NC(=O)N1CO (centres undefined)
[1]
  Potency: inactive
[2]
  Potency: inactive
[3]
  Potency: inactive
[11]
  Potency: inactive
[4]
  Potency: inactive
[5]
  Potency: inactive
[12]
  Potency: inactive
[13]
  Potency: inactive
[10]
  Potency: inactive

## Nc1c(Br)cc(Br)c2c1C(=O)c1ccccc1C2=O
[1]
  activity change, negative = cytotoxicity: 4.15% [at 15.8 µM] (inactive)
[2]
  activity change, negative = cytotoxicity: 0.857% [at 19 µM] (inactive)
[3]
  activity, negative = inhibition: 12.6% [at 19 µM] (inactive)
[11]
  Potency: inactive
[4]
  viability change, negative = cytotoxic: -5.59% [at 19 µM] (inactive)
[5]
  activity change, negative = inhibition: -3.13% [at 23.6 µM] (inactive)
[6]
  viability change, negative = cytotoxic: -15% [at 19 µM] (inactive)
[7]
  activity change, negative = cytotoxicity: -15.6% [at 19 µM] (inactive)
[8]
  activity, negative = inhibition: 102% [at 19 µM] (inactive)
[13]
  activity, negative = inhibition: 5.52% [at 19 µM] (inactive)
[14]
  activation: 0.394% [at 19 µM] (inactive)
[10]
  activation: -6.18% [at 19 µM] (inactive)

## O=C(O)COc1cc(Cl)c(Cl)cc1Cl
[1]
  Potency: inactive
[2]
  Potency: inactive
[3]
  Potency: inactive
[11]
  Potency: inactive
[4]
  Potency: inactive
[5]
  Potency: inactive
[6]
  Potency: inactive
[7]
  Potency: inactive
[12]
  Potency: inactive
[13]
  Potency: inactive
[14]
  Potency: inactive
[10]
  Potency: inactive

## CCCCC(CC)CO[N+](=O)[O-] (centres undefined)
[1]
  Potency: inactive
[2]
  Potency: inactive
[3]
  Potency: inactive
[11]
  Potency: inactive
[4]
  Potency: inactive
[5]
  Potency: inactive
[6]
  Potency: inactive
[7]
  Potency: inactive
[12]
  Potency: inactive
[10]
  Potency: inactive

## Cc1nc(N(C)C)nc(OC(=O)N(C)C)c1C
[1]
  Potency: inactive
[2]
  Potency: inactive
[3]
  Potency: inactive
[11]
  Potency: inactive
[4]
  Potency: inactive
[5]
  Potency: inactive
[6]
  Potency: inactive
[7]
  Potency: inactive
[10]
  Potency: inactive

## COC1=CC(=O)O[C@@H](/C=C/c2ccc3c(c2)OCO3)C1
[1]
  Potency: inactive
[2]
  Potency: inactive
[3]
  Potency: 8.27 µM (active)
[11]
  Potency: inactive
[4]
  Potency: inactive
[5]
  Potency: 60.6 µM (active)
[6]
  Potency: inactive
[7]
  Potency: inactive
[12]
  Potency: inactive
[13]
  Potency: 18.5 µM (active)
[10]
  Potency: inactive

## CCC(C)(C)c1ccc(O)c(C(C)(C)CC)c1
[1]
  Potency: 12.2 µM (active) and 12.3 µM (active)
[2]
  Potency: 53.9 µM (active) and 30.6 µM (active)
[3]
  Potency: 24.3 µM (active)
[4]
  Potency: 48 µM (active)
[5]
  Potency: inactive
[6]
  Potency: 60.4 µM (active)
[8]
  Potency: 60.4 µM (active)
[9]
  Potency: inactive
[12]
  Potency: 53.9 µM (active) and inactive
[13]
  Potency: 60.4 µM (active) and inactive
[10]
  Potency: 13.5 µM (active) and 24.3 µM (active)

## NP(N)(=O)NC(=O)c1ccc(F)cc1
[1]
  Potency: inactive
[2]
  Potency: inactive
[3]
  Potency: inactive
[11]
  Potency: inactive
[4]
  Potency: inactive
[5]
  Potency: inactive
[6]
  Potency: inactive
[7]
  Potency: inactive
[12]
  Potency: inactive
[13]
  Potency: inactive
[10]
  Potency: inactive

## CCC1CCC(=O)O1 (centres undefined)
[1]
  Potency: inactive
[2]
  Potency: inactive
[3]
  Potency: inactive
[11]
  Potency: inactive
[4]
  Potency: inactive
[5]
  Potency: inactive
[6]
  Potency: inactive
[7]
  Potency: inactive
[12]
  Potency: inactive
[10]
  Potency: inactive

## C#CC(O)(C=CCl)CC (centres undefined)
[1]
  Potency: inactive
[2]
  Potency: inactive
[3]
  Potency: inactive
[11]
  Potency: inactive
[4]
  Potency: inactive
[5]
  Potency: inactive
[6]
  Potency: inactive
[7]
  Potency: inactive
[12]
  Potency: inactive
[10]
  Potency: inactive

## CCC(C)Cl (centres undefined)
[1]
  Potency: inactive
[2]
  Potency: inactive
[3]
  Potency: inactive
[11]
  Potency: inactive
[4]
  Potency: inactive
[5]
  Potency: inactive
[6]
  Potency: inactive
[7]
  Potency: inactive
[8]
  Potency: inactive
[12]
  Potency: inactive
[10]
  Potency: inactive

## CNC(=O)Oc1cccc(N=CN(C)C)c1
[1]
  Potency: inactive
[2]
  Potency: inactive
[3]
  Potency: inactive
[11]
  Potency: inactive
[4]
  Potency: inactive
[5]
  Potency: inactive
[6]
  Potency: inactive
[7]
  Potency: inactive
[8]
  Potency: inactive
[12]
  Potency: inactive
[10]
  Potency: inactive

## COC(=O)C1(O)c2ccccc2-c2ccccc21
[1]
  Potency: inactive
[2]
  Potency: inactive
[3]
  Potency: inactive
[11]
  Potency: inactive
[4]
  Potency: inactive
[5]
  Potency: inactive
[6]
  Potency: inactive
[7]
  Potency: inactive
[12]
  Potency: inactive
[10]
  Potency: inactive

## C1CCNCC1
[1]
  Potency: inactive
[2]
  Potency: inactive
[3]
  Potency: inactive
[11]
  Potency: inactive
[4]
  Potency: inactive
[5]
  Potency: inactive
[6]
  Potency: inactive
[7]
  Potency: inactive
[10]
  Potency: inactive

## COP(=O)(OC)OC(Br)C(Cl)(Cl)Br (centres undefined)
[1]
  Potency: inactive
[2]
  Potency: inactive
[4]
  Potency: inactive
[5]
  Potency: inactive
[6]
  Potency: inactive
[7]
  Potency: inactive
[8]
  Potency: inactive

## C[N+]1(CCC(C(N)=O)(c2ccccc2)c2ccccc2)CCCCC1
[1]
  Potency: inactive
[2]
  Potency: inactive
[11]
  Potency: inactive
[4]
  Potency: inactive
[5]
  Potency: inactive
[6]
  Potency: inactive
[7]
  Potency: inactive
[10]
  Potency: inactive
